Read-out in assay [1]: TIMP metallopeptidase inhibitor 2 (TIMP2), TIMP2 (gene 7077)
Kind of assay: BSK_KF3CT_TIMP2: BioMAP Diversity Plus: KF3CT Assay for TIMP metallopeptidase inhibitor 2 (TIMP2) Biomarker Activity (AID 2283071). The note with it: primary human keratinocytes with fibroblasts; actives raise or lower the signal. In a few lines: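 Chemicals were dosed onto human skin primary co-cultures of keratinocytes and foreskin fibroblasts, and TIMP-2 was measured by ELISA after 24 hours. Activity in either direction was fitted relative to DMSO.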

Read-out in assay [2]: Transforming growth factor beta 1 (TGFb1), TGFB1 (gene 7040)
Kind of assay: BSK_KF3CT_TGFb1: BioMAP Diversity Plus: KF3CT Assay for Transforming growth factor beta 1 (TGFb1) Biomarker Activity (AID 2283072). Particulars: primary human keratinocytes with fibroblasts; actives raise or lower the signal. The gist of the method:
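KF3CT co-culture (keratinocytes + fibroblasts), 24 h exposure → TGF-b1 ELISA → bidirectional fit, DMSO = baseline. Parallel SRB total-protein staining (0.1% SRB, 10% TCA fixation, 560 nm) for cytotoxicity.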

Read-out in assay [3]: C-C motif chemokine 2 (Homo sapiens) (UniProt P13500)
Kind of assay: BSK_KF3CT_MCP1: BioMAP Diversity Plus: KF3CT Assay for Monocyte Chemoattractant Protein 1 (MCP1/CCL2) Biomarker Activity (AID 2283073). The note with it: primary human keratinocytes with fibroblasts; actives raise or lower the signal. The gist of the method:
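Human keratinocyte–foreskin fibroblast co-culture; MCP-1 measured by ELISA 24 h after dosing. Bidirectional fit vs DMSO; cytotoxicity tracked by SRB total protein in parallel cultures.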

Read-out in assay [4]: Matrix Metallopeptidase 9 (MMP9), MMP9 (gene 4318)
Kind of assay: BSK_KF3CT_MMP9: BioMAP Diversity Plus: KF3CT Assay for Matrix Metallopeptidase 9 (MMP9) Biomarker Activity (AID 2283074).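 For AC50: MMP9 protein level quantified by ELISA in the co-culture.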 Particulars: primary human keratinocytes with fibroblasts; actives raise or lower the signal. The gist of the method:
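Values come from bidirectional fitting relative to DMSO of MMP-9 levels, which were measured by ELISA. Measurements were taken 24 h after chemical dosing of a keratinocyte and foreskin fibroblast co-culture.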

Read-out in assay [5]: urokinase plasminogen activator (uPA), PLAU (gene 5328)
Kind of assay: BSK_KF3CT_uPA: BioMAP Diversity Plus: KF3CT Assay for urokinase plasminogen activator (uPA) Biomarker Activity (AID 2283075). Particulars: primary human keratinocytes with fibroblasts; actives raise or lower the signal. The gist of the method:
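Values derive from bidirectional fitting against DMSO controls. Keratinocyte/foreskin fibroblast co-cultures received chemical; 24 h later uPA was detected by ELISA, with SRB total-protein staining in parallel wells for overt cytotoxicity.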

Read-out in assay [6]: CD40, CD40 (gene 958)
Kind of assay: BSK_LPS_CD40: BioMAP Diversity Plus: LPS Assay for CD40 Biomarker Activity (AID 2283076). The note with it: primary human HUVEC with PBMC; actives raise or lower the signal. The gist of the method:
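HUVEC plus PBMC co-culture stimulated with LPS; CD40 quantified by ELISA 24 h after compound dosing. Fitting was bidirectional relative to DMSO. SRB staining of parallel cultures flagged overt cytotoxicity.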

Read-out in assay [7]: E-selectin (Homo sapiens) (UniProt P16581)
Kind of assay: BSK_LPS_Eselectin: BioMAP Diversity Plus: LPS Assay for Eselectin Biomarker Activity (AID 2283077). Particulars: primary human HUVEC with PBMC; actives raise or lower the signal. In a few lines: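 Human umbilical vein endothelial cells co-cultured with PBMC under LPS stimulation; cell-surface E-selectin measured by ELISA 24 h after dosing. Change in either direction versus DMSO, with SRB total-protein staining in parallel cultures for cytotoxicity.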

Read-out in assay [8]: Interleukin-8 (IL8), CXCL8 (gene 3576)
Kind of assay: BSK_LPS_IL8: BioMAP Diversity Plus: LPS Assay for Interleukin-8 (IL8) Biomarker Activity (AID 2283078). Particulars: primary human HUVEC with PBMC; actives raise or lower the signal. The gist of the method: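 Human umbilical vein endothelial cells co-cultured with PBMC, LPS-stimulated, exposed to compound for 24 h. IL-8 quantified by ELISA; fitted in both directions against DMSO, with SRB total-protein staining of parallel cultures for cytotoxicity.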

A short description of assay [9]: BSK_LPS_SRB: Viability Assessment in the BioMAP Diversity Plus: LPS Assay (AID 2283079).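 Note: total protein by sulforhodamine B absorbance as a cytotoxicity measure; measured one day after compound addition; fitted in both directions against DMSO so loss or gain of signal counts.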 Particulars: primary human HUVEC with PBMC. The gist of the method:
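Co-culture of human umbilical vein endothelial cells and PBMC, read 24 h after dosing. Total protein by 0.1% SRB staining after 10% TCA fixation, absorbance at 560 nm; bidirectional fit against DMSO.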

Read-out in assay [10]: Interleukin-1 alpha (IL1a), IL1A (gene 3552)
Kind of assay: BSK_LPS_IL1a: BioMAP Diversity Plus: LPS Assay for Interleukin-1 alpha (IL1a) Biomarker Activity (AID 2283080). Particulars: primary human HUVEC with PBMC; actives raise or lower the signal. The gist of the method:
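Human umbilical vein endothelial cells co-cultured with PBMC and stimulated with LPS; IL-1a measured by ELISA 24 h after dosing. Bidirectional fitting against DMSO; cytotoxicity checked by SRB staining in parallel cultures.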

Read-out in assay [11]: Monocyte Chemoattractant Protein-1 (MCP1), CCL2 (gene 6347)
Kind of assay: BSK_LPS_MCP1: BioMAP Diversity Plus: LPS Assay for Monocyte Chemoattractant Protein-1 (MCP1) Biomarker Activity (AID 2283081).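 For AC50: secreted MCP-1 protein quantified by ELISA in culture supernatant.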 The note with it: primary human HUVEC with PBMC; actives raise or lower the signal. The gist of the method:
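Human umbilical vein endothelial cells co-cultured with PBMC, LPS-stimulated; secreted MCP-1 measured by ELISA 24 h after compound addition. Bidirectional curve fitting against DMSO baseline; SRB total-protein staining in parallel cultures for cytotoxicity.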

A short description of assay [12]: BSK_LPS_PGE2: BioMAP Diversity Plus: LPS Assay for Prostaglandin E2 (PGE2) Biomarker Activity (AID 2283082). The note with it: primary human HUVEC with PBMC; actives raise or lower the signal. The gist of the method: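 Compounds were added to the LPS co-culture of endothelium and PBMC, and PGE2 was measured by ELISA after 24 h. Responses in either direction were fitted with DMSO as baseline.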

Read-out in assay [13]: Macrophage colony-stimulating factor (MCSF), CSF1 (gene 1435)
Kind of assay: BSK_LPS_MCSF: BioMAP Diversity Plus: LPS Assay for Macrophage colony-stimulating factor (MCSF) Biomarker Activity (AID 2283083). Particulars: primary human HUVEC with PBMC; actives raise or lower the signal. In a few lines:
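HUVEC–PBMC co-culture, M-CSF measured by ELISA 24 h after chemical dosing. Fitted in both directions relative to DMSO as negative control; overt cytotoxicity assessed by SRB total-protein staining in parallel cultures.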

Read-out in assay [14]: Tumor necrosis factor (Homo sapiens) (UniProt P01375)
Kind of assay: BSK_LPS_TNFa: BioMAP Diversity Plus: LPS Assay for Tumour Necrosis Factor alpha (TNFa) Biomarker Activity (AID 2283085).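 For AC50: TNFa protein level quantified by ELISA in the co-culture.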 Particulars: primary human HUVEC with PBMC; actives raise or lower the signal. In a few lines:
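Cells (umbilical vein endothelium plus peripheral blood mononuclear cells) were dosed with chemical, incubated 24 h, then TNFa was quantified by ELISA; values derive from bidirectional fitting with DMSO as baseline.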

Read-out in assay [15]: Vascular cell adhesion molecule 1 (VCAM1), VCAM1 (gene 7412)
Kind of assay: BSK_LPS_VCAM1: BioMAP Diversity Plus: LPS Assay for Vascular cell adhesion molecule 1 (VCAM1) Biomarker Activity (AID 2283086). Particulars: primary human HUVEC with PBMC; actives raise or lower the signal. The gist of the method: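 Cells are dosed in an LPS-stimulated endothelial/mononuclear co-culture and, after 24 h, VCAM-1 is quantified by ELISA. Activity in either direction is fitted relative to the DMSO negative control.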

Read-out in assay [16]: CD38, CD38 (gene 952)
Kind of assay: BSK_SAg_CD38: BioMAP Diversity Plus: SAg Assay for CD38 Biomarker Activity (AID 2283087). The note with it: primary human HUVEC with PBMC; actives raise or lower the signal. The gist of the method:
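CD38 quantified by ELISA (fluorescence) in a superantigen-activated endothelial cell–PBMC co-culture at 24 h post-dose. Activity fitted in both directions relative to DMSO; parallel SRB and Alamar Blue cytotoxicity read-outs.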

Read-out in assay [17]: CD40, CD40 (gene 958)
Kind of assay: BSK_SAg_CD40: BioMAP Diversity Plus: SAg Assay for CD40 Biomarker Activity (AID 2283088). Particulars: primary human HUVEC with PBMC; actives raise or lower the signal. In a few lines: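 HUVEC plus PBMC co-culture, superantigen-activated, with CD40 read by ELISA 24 h after dosing. Curves fitted in both directions against DMSO. Overt cytotoxicity checked by parallel SRB total-protein staining.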

Read-out in assay [18]: CD69, CD69 (gene 969)
Kind of assay: BSK_SAg_CD69: BioMAP Diversity Plus: SAg Assay for CD69 Biomarker Activity (AID 2283089).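 For AC50: cell surface CD69 protein quantified by ELISA with fluorescence detection.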 The note with it: primary human HUVEC with PBMC; actives raise or lower the signal. In a few lines:
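ELISA, fluorescence read-out: CD69 on human umbilical vein endothelial cell + PBMC co-culture, 24 h post-dosing. Gain or loss of signal fitted bidirectionally against DMSO baseline.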

Read-out in assay [19]: Monocyte Chemoattractant Protein-1 (MCP1), CCL2 (gene 6347)
Kind of assay: BSK_SAg_MCP1: BioMAP Diversity Plus: SAg Assay for Monocyte Chemoattractant Protein-1 (MCP1) Biomarker Activity (AID 2283090). Particulars: primary human HUVEC with PBMC; actives raise or lower the signal. The gist of the method: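 Values derive from bidirectional fitting of ELISA-measured MCP1 against DMSO controls. Readings were taken 24 h after dosing human vascular endothelial cells co-cultured with peripheral blood mononuclear cells under superantigen stimulation.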

Read-out in assay [20]: Tissue Factor, F3 (gene 2152)
Kind of assay: BSK_LPS_TissueFactor: BioMAP Diversity Plus: LPS Assay for Tissue Factor Biomarker Activity (AID 2283084). The note with it: primary human HUVEC with PBMC; actives raise or lower the signal. The gist of the method:
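Human umbilical vein endothelial cells co-cultured with PBMC were dosed with compound. Cell-surface CD142 was measured by ELISA 24 h later. Activity was fitted bidirectionally against DMSO, with SRB total-protein staining in parallel cultures for cytotoxicity.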

Each structure is given as a SMILES string. The source made the active and inactive calls. Rule for the calls: active = hit-call score of the fitted dose curve at least 0.9, where 1 is the maximum; inactive = score below 0.9.

Tumor necrosis factor (Homo sapiens), sequence (P01375 whole entry, looked up): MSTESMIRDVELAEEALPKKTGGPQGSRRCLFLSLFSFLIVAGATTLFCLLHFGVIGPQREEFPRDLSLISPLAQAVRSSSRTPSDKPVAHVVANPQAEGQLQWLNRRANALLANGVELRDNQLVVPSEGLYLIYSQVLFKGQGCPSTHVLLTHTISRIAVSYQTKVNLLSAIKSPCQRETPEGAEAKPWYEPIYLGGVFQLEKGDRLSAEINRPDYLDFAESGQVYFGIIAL
E-selectin (Homo sapiens), sequence (P16581 whole entry, looked up): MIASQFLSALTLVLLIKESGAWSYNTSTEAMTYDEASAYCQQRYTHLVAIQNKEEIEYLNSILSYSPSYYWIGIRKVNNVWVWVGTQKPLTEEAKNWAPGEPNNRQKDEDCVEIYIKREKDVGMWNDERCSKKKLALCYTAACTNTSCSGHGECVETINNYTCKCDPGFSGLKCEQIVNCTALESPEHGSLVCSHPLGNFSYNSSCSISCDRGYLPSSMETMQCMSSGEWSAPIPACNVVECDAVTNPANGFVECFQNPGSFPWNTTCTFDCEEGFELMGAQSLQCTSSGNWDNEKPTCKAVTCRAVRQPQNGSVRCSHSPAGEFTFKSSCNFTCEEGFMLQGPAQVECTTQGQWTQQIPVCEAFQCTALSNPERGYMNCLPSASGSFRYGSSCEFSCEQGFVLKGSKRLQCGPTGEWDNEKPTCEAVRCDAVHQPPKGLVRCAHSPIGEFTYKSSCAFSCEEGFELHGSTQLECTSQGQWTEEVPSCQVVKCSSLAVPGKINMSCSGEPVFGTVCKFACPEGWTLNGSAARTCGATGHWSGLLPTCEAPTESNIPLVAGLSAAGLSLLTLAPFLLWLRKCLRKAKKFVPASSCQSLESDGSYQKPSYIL

With `CCCCN(CCCC)SN(C)C(=O)Oc1cccc2c1OC(C)(C)C2`, the outcome in assay [1], in [2], in assay [3], in assay [5] and in assay [12] was inactive. For the same molecule, the AC50 in assay [4] was 13.8 µM (active); in [6], 20 µM (active); in assay [7] it was 30.8 µM (active); in assay [8] it was 30.9 µM (active); in [9] it was 28.4 µM (active); in assay [10], 29.8 µM (active). The concentration at half-maximal activity (AC50) is 30.9 µM (active) in assay [11]; 30.9 µM (active) in [13]; 35 µM (active) in [14]; 25.7 µM (active) in assay [15]; 31.4 µM (active) in [16]; 26.2 µM (active) in [17]. In addition, the concentration at half-maximal activity (AC50) in assay [18] was 27.6 µM (active); in assay [19] it was 37 µM (active).
Turning to `CCOC(=O)c1ccccc1C(=O)OCC`, the outcome in assay [1], in assay [2], in assay [3], in assay [4], in assay [5] and in [6] was inactive. Further, the result in assay [7], in [8], in assay [9], in [10], in assay [11] and in assay [12] was inactive. Besides, the result in assay [20], in assay [14], in [15], in assay [16], in [17] and in [18] was inactive. Moreover, the outcome in assay [19] was inactive.
Consider `Nc1ccc2ccccc2c1`, for which the result in assay [1], in assay [2], in [3], in [4], in assay [5] and in assay [6] was inactive. For the same molecule, the result in assay [7], in assay [8], in assay [9], in [10], in assay [11] and in assay [12] was inactive. In addition, the result in assay [13], in assay [20], in [14], in [15], in assay [16] and in [17] was inactive. Also, the outcome in assay [18] and in assay [19] was inactive.

For the origin of these results see PubChem BioAssay (EPA / NIEHS).
